Results on eleven molecules are retold here after PubChem BioAssay (NCI).

About 83,000 compounds went through this panel and 20% of them were active in at least one assay; those are over-represented in the sample as a whole.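 Single-dose data. Exposure time 48 hours. Values below 10 considered active.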 Values without a mark were called inactive. Activity calls are given as the source filed them.

Among the test systems are NCI-H23 lung; NCI-H226 lung; NCI-H322M lung; HOP-62 NSCLC; NCI-H460 lung; HOP-92 NSCLC; NCI-H522 lung; A549/ATCC NSCLC; 786-0 renal; COLO 205 colon.
What all share (assay): NCI-60 one-dose screen, 48 h (100 = growth as untreated, 0 = no growth, -100 = all killed)
Holding throughout (conditions): 10 µM unless noted

Regarding `CC(=O)/C(=C/c1ccc([N+](=O)[O-])cc1)C(=O)c1ccccc1`, the growth in the experiment with NCI-H23 lung was 88.1%; with NCI-H226 lung, 81.5%; in the experiment with NCI-H322M lung, 100%; with HOP-62 NSCLC, 79.8%; in the experiment with NCI-H460 lung, 107%; with HOP-92 NSCLC, 70.1%. Moreover, the growth is 52% with NCI-H522 lung, 83.6% in the experiment on A549/ATCC NSCLC, 92.5% with 786-0 renal and 90% with COLO 205 colon.
For the molecule `Cc1ccc(C2CC(c3nc(-c4ccc(Cl)cc4)oc3C)=NN2C(=O)c2ccncc2)cc1` (stereo not given), the growth in the experiment with NCI-H23 lung is 85.8%; in the experiment on NCI-H226 lung, 88.3%; with NCI-H322M lung it was 93.3%; in the experiment on HOP-62 NSCLC, 99.3%; with NCI-H460 lung it was 92.7%; in the experiment with HOP-92 NSCLC, 80%. Besides, the growth in the experiment on NCI-H522 lung was 80.8%; with A549/ATCC NSCLC it was 84.4%; with 786-0 renal, 79.5%; in the experiment with COLO 205 colon it was 107%.
For `Cc1ccc(S(=O)(=O)N2CCC(=O)c3ccccc32)cc1`, the growth was 85% in the experiment on NCI-H23 lung; 93.9% with NCI-H226 lung; 89.3% in the experiment with NCI-H322M lung; 80.8% in the experiment on HOP-62 NSCLC; 86.5% with NCI-H460 lung; 80.8% with HOP-92 NSCLC. Besides, the growth was 84% in the experiment on NCI-H522 lung, 102% in the experiment with A549/ATCC NSCLC, 93.7% with 786-0 renal and 76.4% in the experiment with COLO 205 colon.
On to `S=c1[nH]c(=S)c2c(-c3ccccc3)c(-c3ccccc3)oc2[nH]1`, for which the growth in the experiment on NCI-H23 lung was 97.8%; in the experiment with NCI-H226 lung, 92.7%; with NCI-H322M lung, 118%; in the experiment on HOP-62 NSCLC it was 92.6%; in the experiment with NCI-H460 lung, 108%; with HOP-92 NSCLC, 100%. Further, the growth with NCI-H522 lung was 97.5%; with A549/ATCC NSCLC it was 95.7%; with 786-0 renal, 103%; with COLO 205 colon it was 120%.
For `O=C(CN1CCCCCC1)Nc1nc2ccc(NCc3ccc(Cl)cc3)cc2s1`, the growth is 97.3% with NCI-H23 lung; 93.5% with NCI-H226 lung; 108% with NCI-H322M lung; 103% in the experiment on HOP-62 NSCLC; 97% with NCI-H460 lung; 90.9% in the experiment on HOP-92 NSCLC. In addition, the growth is 84.7% in the experiment with NCI-H522 lung, 98.7% in the experiment on A549/ATCC NSCLC, 104% in the experiment on 786-0 renal and 109% with COLO 205 colon.
Turning to `C#CCNC(=O)[C@]1(C)CCC[C@@]2(C)[C@H]1CC=C1C=C(C(C)C)CC[C@@H]12`, the growth was 100% in the experiment with NCI-H23 lung; 97.6% in the experiment on NCI-H226 lung; 100% in the experiment with NCI-H322M lung; 98.7% with HOP-62 NSCLC; 106% in the experiment on NCI-H460 lung; 109% in the experiment with HOP-92 NSCLC. Further, the growth in the experiment with NCI-H522 lung is 96.2%; in the experiment on A549/ATCC NSCLC it was 97.6%; with 786-0 renal, 96.8%; in the experiment with COLO 205 colon, 115%.
Turning to `O=C(Cn1nnc2ccccc21)N/N=C/c1c[nH]c2ccccc12`, the growth in the experiment with NCI-H23 lung was 71%; with NCI-H226 lung, 77%; with NCI-H322M lung, 80%; with HOP-62 NSCLC, 36.6%; with NCI-H460 lung, 21%; with HOP-92 NSCLC, 57.7%. For the same molecule, the growth in the experiment on NCI-H522 lung is 18.1%; in the experiment with A549/ATCC NSCLC, 49%; with 786-0 renal, 58%; with COLO 205 colon, 37.2%.
With `O=S(=O)(NCCNc1nccc(-c2c(-c3cccc(O)c3)nc3occn23)n1)c1ccc(Br)cc1`, the growth was 53.2% in the experiment on NCI-H23 lung; 37.1% in the experiment with NCI-H226 lung; 42.3% with NCI-H322M lung; 45.2% in the experiment on HOP-62 NSCLC; 31.2% in the experiment on NCI-H460 lung; 33.2% in the experiment on HOP-92 NSCLC. For the same molecule, the growth in the experiment with NCI-H522 lung is 24.5%; in the experiment with A549/ATCC NSCLC, 20.9%; in the experiment with 786-0 renal it was 45.8%; in the experiment on COLO 205 colon, 18.4%.
Take `CN(C)CCCC1(c2ccc(F)cc2)OCc2cc(-c3ccc4cc[nH]c4c3)ccc21` (stereo not given): the growth with NCI-H23 lung was 86.6%; with NCI-H226 lung, 95.2%; in the experiment on NCI-H322M lung it was 65%; in the experiment with HOP-62 NSCLC, 74.9%; in the experiment on NCI-H460 lung it was -10.5% (active); in the experiment with HOP-92 NSCLC, 45.9%. The growth in the experiment with NCI-H522 lung was 61.5%; with A549/ATCC NSCLC it was 49.1%; with 786-0 renal it was 78.1%; in the experiment with COLO 205 colon it was 9.88% (active).
With `C=C1C(=O)O[C@H]2[C@H]1CC/C(Cn1cc(CCC)nn1)=C\CC[C@@]1(C)O[C@@H]21`, the growth was 41.1% with NCI-H23 lung; -37.4% (active) in the experiment on NCI-H226 lung; 90.2% in the experiment with NCI-H322M lung; 73.9% in the experiment with HOP-62 NSCLC; 61.4% in the experiment on NCI-H460 lung; -11.2% (active) in the experiment with HOP-92 NSCLC. Also, the growth in the experiment on NCI-H522 lung is -70.7% (active); in the experiment on A549/ATCC NSCLC it was 68.2%; in the experiment on 786-0 renal it was 3.66% (active); with COLO 205 colon, -72.1% (active).
For the molecule `COc1ccc(/C=C/c2ccc3ccccc3n2)c(OC)c1`, the growth in the experiment with NCI-H23 lung is 74.3%; in the experiment with NCI-H226 lung, 86.1%; in the experiment on NCI-H322M lung, 75.4%; in the experiment on HOP-62 NSCLC, 74.4%; in the experiment with NCI-H460 lung it was 75.5%; in the experiment on HOP-92 NSCLC it was 46.8%. The growth with NCI-H522 lung is 72.5%; with A549/ATCC NSCLC, 79.6%; with 786-0 renal it was 96.1%; in the experiment with COLO 205 colon it was 85.9%.
